Reference: ChEMBL document CHEMBL4513216, “Probing the Open Global Health Chemical Diversity Library for Multistage-Active Starting Points for Next-Generation Antimalarials” (ACS Infect Dis, 2020)
Hit rate of the full screen: of about 65,000 compounds, about 2,100 (3.2%) showed an effect of 50% or more. The median lay at about -52%. The sample as a whole holds a higher share of strong results than the screen did.

The compounds below were run on Plasmodium falciparum (assay: Screen against P. falciparum Asexual Blood Stage (ABS), at 5uM). Conditions: tested at 5 uM.
Assay type: functional, Dd2
`CS(=O)(=O)Cc1nc(CN2CC=C(c3ccccc3)CC2)cs1` showed an INHIBITION of -50.8%.
Work on `COCCN1CCN(c2cc(OC)ncn2)Cc2ccc(C)nc21` yielded an INHIBITION of -102%.
Work on `CCN1CCN(Cc2csc(C(C)C)n2)CC1` yielded an INHIBITION of -17.1%.
In the case of `CC1(c2ccccc2)CCCN(Cc2cncn2C2CCCC2)C1` (centres undefined), the INHIBITION is reported as 91%.
For `COc1ccc(Cl)cc1CC(=O)N1CCN(CC(C)O)CC1` (centres undefined), the INHIBITION was -132%.
Work on `O=C(C1CC1)N1CCOC2(CCNCC2)C1` yielded an INHIBITION of -22.2%.
Work on `CN(C)C(=O)C1CCC2(CCNCC2)C1` (centres undefined) yielded an INHIBITION of -63%.
For `COc1cc(CNCC(O)c2ccc(F)c(F)c2)cc2c1OCO2` (centres undefined), the INHIBITION was 78.2%.
`CCCc1nc(CNC(C)Cn2cccn2)cs1` (centres undefined) gave an INHIBITION of -91.5%.
`CCn1ccnc1CN1CCN(C(C)C)CC1C` (centres undefined) gave an INHIBITION of -35.9%.
In the case of `COC(=O)c1ccc(C2SCC(=O)Nc3c2cnn3C(C)(C)C)cc1` (centres undefined), the INHIBITION is reported as -53.3%.
`CC(=O)NC[C@H]1C[C@@H]2CCN1C[C@@H]2c1cc(-c2cccs2)nn1C` was tested, and the INHIBITION was -50.5%.
For `CC(CNC(=O)c1cc(Cl)ccc1I)N1CCCC1` (centres undefined), the INHIBITION was 71.1%.
Compound `COc1cccc([C@H]2CN(C(C)=O)[C@@H]3CCN(Cc4ccsc4)C[C@H]23)c1` has an INHIBITION of 73.9%.
With `COCCN1CCN(S(=O)(=O)C2CC2)Cc2ccc(C)nc21` the INHIBITION was -12%.
For `Cc1ccc(NCCCNC(=O)C2CCCN(Cc3ccco3)C2)nc1` (centres undefined), the INHIBITION was 70.6%.
`CCCC1CCCN(Cc2csc(-c3ncccn3)n2)CC1` (centres undefined) gave an INHIBITION of 74.9%.
For `CC(=O)C1(c2ccccc2)CCN(C(=O)C2CNCCO2)CC1` (centres undefined), the INHIBITION was -81.4%.
`O=C1O[C@@H]2CN(Cc3ccsc3)C[C@@H]2N1Cc1ccccn1` showed an INHIBITION of -67.9%.
With `c1ccc(CN2CCN3C[C@H](Oc4cncnc4)C[C@H]3C2)nc1` the INHIBITION was -102%.
Work on `Cn1cc(CN2CCCC(CCc3c(F)cccc3F)C2)cn1` (centres undefined) yielded an INHIBITION of 79.3%.
Work on `Cc1cccc(CN2CCC[C@@H]3CN(C(=O)c4ccco4)C[C@@H]32)n1` yielded an INHIBITION of -73.5%.
Work on `COc1c(C)cnc(CN2CCC(N(C)C(C)C(N)=O)CC2)c1C` (centres undefined) yielded an INHIBITION of 78.2%.
`COc1ncccc1CN1CCC2(CC1)COCCN2C` gave an INHIBITION of -36%.
`O[C@@H]1C[C@H]2CN(Cc3ccsc3)[C@@H](Cc3ccccc3)CN2C1` gave an INHIBITION of 71.6%.
`COCCN1CC[C@H]2OCC[C@@H](C(=O)Nc3cccnc3)[C@@H]2C1` was tested, and the INHIBITION was -67.2%.
`OCCN1CCOC2(CCCN(c3ncccn3)C2)C1` (centres undefined) gave an INHIBITION of -14.1%.
Compound `CCCS(=O)(=O)CC(=O)N1CCCC1c1noc(C2CC2)n1` (centres undefined) has an INHIBITION of -40.7%.
`CN(CCO)Cc1cc(Cl)ccc1OCC(O)CN1CCCCCC1` (centres undefined) showed an INHIBITION of 81.5%.
In the case of `Cc1cc(N2CCCC(c3[nH]ncc3Cc3ccccc3)C2)nc(N)n1` (centres undefined), the INHIBITION is reported as 73.6%.
`c1ccc(-c2nc3c(c(NCc4n[nH]c5c4CCC5)n2)CCNC3)cc1` gave an INHIBITION of 89.6%.
Work on `Clc1ccccc1-c1cc(CNc2ncnc3c2CCNCC3)no1` yielded an INHIBITION of 80.3%.
With `CC(=O)N1CCC2(CC1)c1ncc(-c3cccnc3)n1CCN2C` the INHIBITION was -45.5%.
Work on `Cc1ccc(N2C[C@@H]3OCCN(CC4CC4)[C@@H]3C2)nn1` yielded an INHIBITION of -167%.
For `CC(C)CNC(=O)N1C[C@@H]2CCCN[C@@H]2C1`, the INHIBITION was -5.1%.
`O=C(c1c[nH]cn1)N1CCC(F)(F)C2(CCN(c3cccc(F)c3)C2)C1` (centres undefined) was tested, and the INHIBITION was 86.2%.
In the case of `O=C(c1scc2c1OCCO2)N1CCOC(CCc2ccccc2)C1` (centres undefined), the INHIBITION is reported as 88.7%.
`O=C1C[C@@H]2CC[C@H](CN1)N2C1CSCCSC1` was tested, and the INHIBITION was -45.6%.
With `N#Cc1ccc(NCCc2n[nH]c(=O)[nH]2)cc1Cl` the INHIBITION was -36.1%.
Work on `Cc1ccc(C(=O)N2C[C@@H]3OCCN(C)[C@@H]3C2)cn1` yielded an INHIBITION of -12.2%.
`Cc1cc(N2CCC(NCCOc3ccccc3)CC2)nc(C)n1` was tested, and the INHIBITION was 75.1%.
`NC(=O)CN1CCCN(C(=O)Cc2ccc3c(c2)OCCO3)CC1` showed an INHIBITION of -57.5%.
`COc1cccc(CN2CCC(c3nn(CCN)c4nccnc34)C2)c1` (centres undefined) showed an INHIBITION of 89.1%.
`c1ccc(CN2CCCC[C@H]3CN(c4ncccn4)C[C@H]32)cc1` was tested, and the INHIBITION was 3.59%.
For `CN(c1ncccc1C#N)C1CCN(Cc2ccncc2)CC1`, the INHIBITION was -82.3%.
`CC(NC1(CNS(=O)(=O)N(C)C)CCCC1)c1ccccc1` (centres undefined) was tested, and the INHIBITION was 78.7%.
Work on `Cc1nc(-c2cccc(N3CCC(N4CCCC4)CC3)c2)cs1` yielded an INHIBITION of 71.6%.
With `CCN1CCC2(CCC1=O)CN(c1ccnc(SC)n1)CCN2C` (centres undefined) the INHIBITION was -44.5%.
Compound `Cc1ncc2c(n1)CCCC2NC(=O)c1cnn(Cc2ccccc2)c1` (centres undefined) has an INHIBITION of -115%.
For `COc1ccccc1CNCc1nn(-c2ccccc2)c2c1CCC2`, the INHIBITION was 81.6%.
In the case of `CCc1noc(C)c1C(=O)NCC(c1ccc(C)cc1)N(C)C` (centres undefined), the INHIBITION is reported as 71.4%.
Work on `Cc1ccccc1CC(C)NCc1c(C)nn(C)c1N1CCOCC1` (centres undefined) yielded an INHIBITION of 65.8%.
`COC(=O)NCCC(=O)NC(C)Cc1ccccc1Br` (centres undefined) showed an INHIBITION of -138%.
In the case of `Cc1cc(N(C)C)cc(C2CCN(S(=O)(=O)c3cccs3)C2)n1` (centres undefined), the INHIBITION is reported as 84.1%.
With `COCCn1cc(C(=O)Nc2nc3c(s2)CCC3)c2ccccc21` the INHIBITION was -78.7%.
In the case of `O=C(c1ccncc1)N1CCN2C[C@H](Oc3cncnc3)C[C@H]2C1`, the INHIBITION is reported as -105%.
With `CCS(=O)(=O)N1CCN(C)c2ncccc2C1` the INHIBITION was -45.7%.
`COCCN1CCCC12CCCN(c1ncccn1)C2` (centres undefined) showed an INHIBITION of -47.3%.
Work on `Cc1ccccc1CNC(Cn1cncn1)c1ccccc1` (centres undefined) yielded an INHIBITION of -47.8%.
Work on `Cc1nc(NCC23CCCN2CCC3)cc(C2CCCNC2)n1` (centres undefined) yielded an INHIBITION of -54.3%.
With `c1cncc(O[C@H]2CC[C@H]3[C@H]2OCCN3C2CCC2)c1` the INHIBITION was -27.2%.
With `OC[C@@H]1[C@H]2CN(c3ccccn3)CCN2C[C@H]1c1ccccc1` the INHIBITION was 41.3%.
For `Cc1cc(N2CCC(O)(CN(C)C)C2)c2cc3c(cc2n1)OCO3` (centres undefined), the INHIBITION was 89.9%.
`Cc1cccc(CN2CCN3C[C@H](Oc4cccnc4)C[C@H]3C2)n1` gave an INHIBITION of -91.1%.
